From PubChem BioAssay AID651965 (National Center for Advancing Translational Sciences (NCATS), 2013)
The whole screen tested about 340,000 compounds, of which about 6,400 (1.9%) were called active. Another 4% or so got no clear call; they are omitted. The sample holds actives, similar compounds and a random draw of the others, so the mix is not that of the screen. Calls come from the whole dose curve; as a rule, active = well fitted falling curve with a large enough effect; inconclusive = small, poorly fitted or top-dose-only effect; inactive = no such curve, though single readings can be large or run the other way.

What follows are molecules tested against ATP-dependent Clp protease proteolytic subunit (Bacillus subtilis (strain 168)) (UniProt P80244) (assay: qHTS Assay for Activators of ClpP). Conditions: purified B. subtilis ClpP, FRET peptide cleavage, 20 min; series mostly up to 57.5 µM; activity change, negative = active: at the top concentration.
How it was run: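 Purified B. subtilis ClpP, 10 microg/mL final in Tris/HCl pH8 with KCl, BSA, glycerol and Tween-20, cleaved an Abz/nitrotyrosine-quenched decapeptide. Fluorescence (ex 320, em 430) was read at 0 and 20 min at room temperature. Delta was normalized to 5.8 microM ADEP and DMSO/no-enzyme controls.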
Note: the source files actives as falling curves though it sought activators and does not explain the sign; nearly all actives have a fitted effect of over 65% in size.
Potency is the fitted concentration of half-maximal effect.

| SMILES | activity change, negative = active | Potency |
| --- | --- | --- |
| CCc1c(C)nc2cc(-c3cccs3)[nH]n2c1=O |  | 22.4 µM (active) |
| CC1(C)CC(=O)C2=C(C1)Nc1cc(C(=O)c3ccccc3)ccc1NC2c1ccccn1 (centres undefined) | -1.17% (inactive) |  |
| O=C(Nc1ccc2nc(SCC(=O)N3CCCc4ccccc43)sc2c1)c1ccc(Cl)cc1 |  | 10 µM (active) |
| O=C(COc1ccc2c3c(c(=O)oc2c1)CCCC3)NCC(O)c1ccccc1 (centres undefined) | 3.98% (inactive) |  |
| O=C(Nc1ccccc1)N1CCC(C(=O)N2CCN(Cc3ccccc3)CC2)CC1 | -1.62% (inactive) |  |
| O=c1cc(CN2CCCCCCC2)c2c(ccc3ccccc32)o1 | 5.01% (inactive) |  |
| Cc1cccc(C)c1NC(=O)CN1CCN(c2ccc(F)cc2)CC1 | -2.54% (inactive) |  |
| CCC(=O)Nc1ccc(C)cc1-c1nc2ccccc2n(Cc2ccccc2)c1=O | 0.727% (inactive) |  |
| O=C(COC(=O)c1ncc(Cl)c(Cl)c1Cl)NCc1ccccc1 | -0.246% (inactive) |  |
| COc1cccc(OC)c1C(=O)Nc1ccc2c(c1)n(C)c(=O)n2C | 2.54% (inactive) |  |
| Cc1cc2oc(=O)cc(CN(C)Cc3ccccc3)c2cc1Cl | -7.02% (inactive) |  |
| O=C(COc1ccccc1Cl)N1N=C(c2cccs2)CC1c1ccco1 (centres undefined) | 4.14% (inactive) |  |
| Cc1cccc(CNC(=O)c2sc(=O)n(Cc3ccccc3C)c2C)c1 | -1.33% (inactive) |  |
| CCCOc1ccc(F)cc1-c1cc(C(=O)Nc2ccc(F)cc2)[nH]n1 | -0.0166% (inactive) |  |
| CO[C@H]1O[C@@H]2O[C@@]3(C)CC[C@@H]4[C@@H](C)CC[C@@H]([C@H]1C)[C@@]24OO3 | 0.445% (inactive) |  |
| CCn1c2ccccc2c2cc(NC(=O)C/C(C)=N/NC(=O)c3ccccc3N)ccc21 |  | 14.1 µM (active) |
| NNc1nc2c(Cl)cccc2s1 | -9.24% (inactive) |  |
| COC(=O)[C@]12CCCCC=C1N(Cc1ccc3c(c1)OCO3)C(=O)[C@H](CC(=O)N1CCOCC1)C2 | 2.24% (inactive) |  |
| COc1ccc(Nc2cc(C(=O)NCCCN(C)c3ccccc3)c3ccccc3n2)c(OC)c1 | -0.556% (inactive) |  |
| Fc1ccc(Nc2nc(SCc3ccccc3Cl)nc3ccccc23)cc1 |  | 31.6 µM (active) |
| CCCCSc1[nH]c(=O)c(C(=O)OCC)cc1C#N |  | 31.6 µM (active) |
| CC(=O)N1Cc2cc(C(=O)NCc3cccc(F)c3)nc(-c3cccc(C4=CCCC4)c3)c2[C@H]1CCO | -3.63% (inactive) |  |
| COc1ccc(NC(=O)CN(C)C(=O)c2cc(-c3ccc(C)o3)nc3ccccc23)cc1 |  | 25.1 µM (active) |
| CCc1cc(Br)ccc1NC(=O)C1CCCO1 (centres undefined) | 0.0691% (inactive) |  |
| Cc1ccccc1S(=O)(=O)N1[C@@H](c2cccc(Cl)c2)C(C(=O)OC(C)(C)C)=CC[C@H]1c1ccc(Cl)cc1 | -4.28% (inactive) |  |

| SMILES | activity change, negative = active | Potency |
| --- | --- | --- |
| Cc1cc(=O)oc2cc(OC(C)C(=O)Nc3ccc(N4CCOCC4)cc3)ccc12 (centres undefined) | -12.2% (inactive) |  |
| CC1=C(C(=O)N(C(C)C)C(C)C)CC(CC(=O)NCC2CCCCC2)C(=O)N1Cc1ccccc1 (centres undefined) | 1.72% (inactive) |  |
| CS(=O)(=O)c1ccc(-c2nnc(NC(=O)c3ccc4c(c3)OCCO4)o2)cc1 | -16.1% (inactive) |  |
| CN(C(=O)CN1CCN(c2cc(-c3ccc(OCc4ccccc4)cc3)ncn2)CC1)c1ccccc1 | -2.81% (inactive) |  |
| CCCCCn1c(=O)[nH]c2cc(C(=O)NCCN(C)CCCC)ccc2c1=O | -22.5% (inactive) |  |
| CCOc1ccc(CNC(=O)C2CCC(=O)N2C2CCCC2)cc1OC (centres undefined) | 0.407% (inactive) |  |
| Cc1ccc(C(=O)OC(C)CN2CCOCC2)cc1 (centres undefined) |  | 39.8 µM (active) |
| O=C(Nc1ccc2nc(SCC(=O)N3CCc4ccccc43)sc2c1)c1ccccc1F | 1.34% (inactive) |  |
| Cc1ccccc1OCC(=O)N(Cc1cccc(F)c1)C1CCS(=O)(=O)C1 (centres undefined) | -1.22% (inactive) |  |
| Cc1nc(SCC(=O)NC2CCCCC2C)c(C#N)c(C)c1C (centres undefined) | -2.83% (inactive) |  |
| Cc1ccc(NC(=O)[C@H](Cc2ccccc2)NC(=O)CC[C@H]2O[C@@H](n3ccc(=O)[nH]c3=O)[C@H](O)[C@@H]2O)cc1C | 0.668% (inactive) |  |
| O=C(NCC(F)(F)F)c1ccc(S(=O)(=O)NCCc2ccc3c(c2)OCCO3)cc1 | 1.64% (inactive) |  |
| Cc1cc(Cl)ccc1C(=O)C1CCCN(C(=O)c2ccc3c(c2)OCO3)C1 (centres undefined) | -3.31% (inactive) |  |
| CC1=C(C(=O)N(C(C)C)C(C)C)CC(CC(=O)NCCCCc2ccccc2)C(=O)N1CCC1=CCCCC1 (centres undefined) | -0.51% (inactive) |  |
| Cc1c(CCO)sc[n+]1CC(=O)c1ccc2ccccc2c1 | 3.84% (inactive) |  |
| COc1cccc(NC(=O)C2(C)CCN2Cc2ccccc2Cl)c1 (centres undefined) | -0.477% (inactive) |  |
| CC(=O)Oc1ccc(-c2nc3c(C)cccc3c(=O)o2)cc1 | -2.1% (inactive) |  |
| Cc1ccc2c(c1)c1ncnc(N3CCc4ccccc4C3)c1n2C |  | 31.6 µM (active) |
| Cn1c(-c2ccc(C(=O)c3ccccc3)s2)nc2ccccc21 |  | 20 µM (active) |
| COc1cccc(-c2nnc(SCC(=O)N3CCC(C)CC3)o2)c1 | -1.81% (inactive) |  |
| N#Cc1c(-c2ccc(F)cc2)nc(-c2ccccc2)[nH]c1=O | -3.09% (inactive) |  |
| COc1cc(/C=N/NC(=O)CNC(=O)c2ccncc2)ccc1OC(C)=O | -0.766% (inactive) |  |
| COC(=O)C1(C(=O)OC)C/C=C\CN(S(=O)(=O)c2ccccc2[N+](=O)[O-])CCC1 | 0.858% (inactive) |  |
| CCC(C)Nc1oc(-c2ccc(COc3ccc(Cl)cc3)o2)nc1C#N (centres undefined) |  | 28.2 µM (active) |
